Experimental data: PubChem BioAssay (NCI)
Values joined by “and” are separate entries in the source; they are usually repeats but may differ in a detail not shown here. Equal entries are not always repeated. This is part of a sample that, as a whole, favours compounds with a hit. Of some 79,000 tested, about 15% had one in any assay. More than one record can exist for a structure, and the calls need not agree. Active and inactive are the calls of the source. No stated cut-off is given here; in the data, active means growth inhibition above about 70%; inactive means the rest.

Tests used:
[1] = NCI Yeast Anticancer Drug Screen. Data for the rad52 strain (AID 147);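 further: 0% = growth of vehicle-treated control cultures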; conditions: S. cerevisiae rad52 mutant growth inhibition, stronger effect = higher value
Outline: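 The repair-mutant yeast strain was incubated with compounds, then growth was read and inhibition derived relative to vehicle.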

[2] = NCI Yeast Anticancer Drug Screen. Data for the wt1 strain (AID 149);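 further: 0% = growth of vehicle-treated wt1 cultures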; conditions: S. cerevisiae wt1 strain (SPY 50644) growth inhibition, stronger effect = higher value
Outline: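 Using yeast strain wt1, compound-induced growth inhibition was determined against vehicle-treated cultures.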

[3] = NCI Yeast Anticancer Drug Screen. Data for the rad50EPP+ strain (AID 151);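 further: 0% = growth of vehicle-treated control cultures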; conditions: S. cerevisiae rad50 mutant strain, stronger effect = higher value
Outline: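 Vehicle-normalised growth inhibition; rad50EPP+ yeast strain, altered in DNA damage repair, compound-treated.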

[4] = NCI Yeast Anticancer Drug Screen. Data for the rad50 strain (AID 155);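 further: 0% = growth of vehicle-only cultures of the same strain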; conditions: S. cerevisiae rad50 strain growth inhibition, stronger effect = higher value
Outline: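 Relative growth inhibition (compound vs vehicle) was measured in yeast with a defined repair-gene alteration.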

[5] = NCI Yeast Anticancer Drug Screen. Data for the mec2-1 strain (AID 157); conditions: S. cerevisiae mec2-1 strain, stronger effect = higher value
Outline: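 Mutant yeast (mec2-1) grown with compound; growth inhibition relative to vehicle control reported.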

[6] = NCI Yeast Anticancer Drug Screen. Data for the rad14 strain (AID 159);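 further: 0% = growth of vehicle-treated control cultures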; conditions: S. cerevisiae rad14 strain growth inhibition, stronger effect = higher value
Outline: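 Screen for anticancer potential: a yeast strain altered in DNA damage repair is grown with compound, and reduced growth is quantified against vehicle controls.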

[7] = NCI Yeast Anticancer Drug Screen. Data for the sgs1 mgt1 strain (AID 161);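 further: 0% = growth of cultures given vehicle only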; conditions: S. cerevisiae sgs1 mgt1 strain, stronger effect = higher value
Outline: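 Compounds are added to genetically altered yeast, and growth is compared with cultures given vehicle alone to give percent inhibition.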

[8] = NCI Yeast Anticancer Drug Screen. Data for the cln2 rad14 strain (AID 165);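 further: 0% = growth equal to vehicle treated cultures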; conditions: S. cerevisiae cln2 rad14 strain, stronger effect = higher value
Outline: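 Readout is yeast growth inhibition versus vehicle-treated controls, using a strain with cln2 and rad14 alterations exposed to compound.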

[9] = NCI Yeast Anticancer Drug Screen. Data for the bub3 strain (AID 167); conditions: S. cerevisiae bub3 mutant strain, stronger effect = higher value
Outline: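 Screening used yeast with an engineered genetic alteration affecting cell cycle control. Compound-exposed cultures were compared with vehicle cultures, and reduced growth was taken as inhibition.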

[10] = NCI Yeast Anticancer Drug Screen. Data for the wt2 strain (AID 169);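 further: 0% = growth of vehicle-treated yeast cultures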; conditions: S. cerevisiae wt2 strain growth inhibition, stronger effect = higher value
Outline: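 Against vehicle-treated controls, the growth of yeast exposed to each compound was compared, and the inhibition was recorded.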

[11] = NCI Yeast Anticancer Drug Screen. Data for the mlh1 strain (AID 171);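 further: 0% = growth of vehicle-treated control cultures of the same strain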; conditions: S. cerevisiae mlh1 strain growth inhibition, stronger effect = higher value
Outline: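 Measured: yeast growth. Reference: vehicle-treated controls. Organism: strain with a defined alteration affecting DNA damage repair or cell cycle control, treated with compound.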

[12] = NCI Yeast Anticancer Drug Screen. Data for the sgs1 strain (AID 173);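 further: 0% = growth of vehicle-only control cultures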; conditions: S. cerevisiae sgs1 mutant, stronger effect = higher value
Outline: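 Each compound was added to cultures of the altered yeast strain. Growth was recorded, and inhibition was derived by comparison with vehicle controls.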

[13] = NCI Yeast Anticancer Drug Screen. Data for the mlh1 rad18 strain (AID 175); conditions: S. cerevisiae mlh1 rad18 strain growth inhibition, stronger effect = higher value
Outline: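 Genetically defined yeast (DNA repair-deficient) exposed to compounds; growth inhibition determined relative to vehicle.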

[14] = NCI Yeast Anticancer Drug Screen. Data for the rad18 strain (AID 177); conditions: S. cerevisiae rad18 mutant growth inhibition, stronger effect = higher value
Outline: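 Vehicle-treated cultures served as the baseline for scoring compound-induced growth inhibition in DNA-repair-mutant yeast.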

[15] = NCI Yeast Anticancer Drug Screen. Data for the CLN2oe strain (AID 163);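 further: 0% = growth of vehicle-only control cultures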; conditions: S. cerevisiae CLN2oe strain, stronger effect = higher value
Outline: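 Compounds are applied to yeast harbouring a defined cell-cycle control change; reduced growth compared with vehicle-treated controls gives the value.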

[16] = NCI Yeast Anticancer Drug Screen. Data for the mgt1 strain (AID 153); conditions: S. cerevisiae mgt1 mutant growth inhibition, stronger effect = higher value
Outline: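 Vehicle-normalized growth inhibition is determined in mgt1 yeast, a strain selected for a defined alteration in DNA repair or cell cycle control.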

[17] = at 5.0 µM (retest, dose inferred, filed as 0.5)
[18] = at 50.0 µM (retest, dose inferred, filed as 5.0)

Measured: growth inhibition

COc1cccc2c1C(=O)c1c(O)c3c(c(O)c1C2=O)C[C@@](O)(/C(C)=N\O)C[C@@H]3OC1CC(N)C(O)C(C)O1 (stereo partly specified)
active: [1]; at 33.0 µM 84% | [1]; at 100.0 µM 90% | [3]; at 33.0 µM 82% | [3]; at 100.0 µM 89% | [4]; at 11.0 µM 79% | [4]; at 33.0 µM 89% | [4]; [18] 93% | [4]; at 50.0 µM 91.6% | [4]; at 100.0 µM 93% | [14]; at 100.0 µM 75%
inactive: [1]; at 1.2 µM 8% | [1]; at 3.7 µM 27% | [1]; at 11.0 µM 61% | [2]; at 1.2 µM 6% | [2]; at 3.7 µM 1% | [2]; at 11.0 µM 8% | [2]; at 33.0 µM 19% | [2]; at 100.0 µM 29% | [3]; at 1.2 µM 7% | [3]; at 3.7 µM 29% | [3]; at 11.0 µM 63% | [4]; at 1.2 µM 13% | [4]; at 3.7 µM 52% | [4]; [17] 22% | [5]; at 1.2 µM -2% | [5]; at 3.7 µM 3% | [5]; [17] 0% | [5]; at 11.0 µM 14% | [5]; at 33.0 µM 27% | [5]; [18] -14% | [5]; at 50.0 µM 5.75% | [5]; at 100.0 µM 38% | [6]; at 1.2 µM 1% | [6]; at 3.7 µM 3% | [6]; at 11.0 µM 8% | [6]; at 33.0 µM 29% | [6]; at 100.0 µM 63% | [7]; [17] -5% | [7]; [18] 26% | [7]; at 50.0 µM -9.9% | [8]; [17] 3% | [8]; [18] 18% | [8]; at 50.0 µM 26.2% | [9]; at 1.2 µM -2% | [9]; at 3.7 µM 0% | [9]; [17] 35% | [9]; at 11.0 µM 5% | [9]; at 33.0 µM 25% | [9]; [18] 18% | [9]; at 50.0 µM -23.6% | [9]; at 100.0 µM 47% | [10]; at 1.2 µM 0% | [10]; at 3.7 µM 1% | [10]; at 11.0 µM 12% | [10]; at 33.0 µM 25% | [10]; at 100.0 µM 37% | [11]; at 1.2 µM 1% | [11]; at 3.7 µM -1% | [11]; at 11.0 µM 11% | [11]; at 33.0 µM 26% | [11]; at 100.0 µM 49% | [12]; at 1.2 µM 0% | [12]; at 3.7 µM 5% | [12]; at 11.0 µM 15% | [12]; at 33.0 µM 29% | [12]; at 100.0 µM 48% | [13]; [17] 9% | [13]; [18] 46% | [13]; at 50.0 µM 13.8% | [14]; at 1.2 µM 3% | [14]; at 3.7 µM 10% | [14]; at 11.0 µM 20% | [14]; at 33.0 µM 43%

Oc1c(Br)cc(Br)cc1Br
52% (inactive) and 99.5% (active): [5]; at 50.0 µM
54% (inactive) and 98% (active): [4]; [18]
active: [1]; at 100.0 µM 88% | [2]; at 100.0 µM 91% | [3]; at 100.0 µM 88% | [4]; at 100.0 µM 91% | [5]; at 100.0 µM 86% | [6]; at 100.0 µM 77% | [7]; [18] 79% and 99% | [15]; at 100.0 µM 89% | [8]; [18] 87% and 99% | [9]; [18] 86% and 98% | [9]; at 50.0 µM 70.3% and 99.2% | [9]; at 100.0 µM 87% | [10]; at 100.0 µM 84% | [11]; at 100.0 µM 78% | [12]; at 100.0 µM 88% | [14]; at 100.0 µM 88%
35% (inactive) and 97% (active): [13]; [18]
49% (inactive) and 98.4% (active): [8]; at 50.0 µM
59.5% (inactive) and 98.7% (active): [7]; at 50.0 µM
66.5% (inactive) and 99% (active): [4]; at 50.0 µM
59.6% (inactive) and 99% (active): [13]; at 50.0 µM
44% (inactive) and 99% (active): [5]; [18]
inactive: [1]; at 1.2 µM 5% | [1]; at 3.7 µM 2% | [1]; at 11.0 µM 3% | [1]; at 33.0 µM 30% | [2]; at 1.2 µM -4% | [2]; at 3.7 µM -7% | [2]; at 11.0 µM 2% | [2]; at 33.0 µM 37% | [3]; at 1.2 µM 3% | [3]; at 3.7 µM 12% | [3]; at 11.0 µM 30% | [3]; at 33.0 µM 60% | [4]; at 1.2 µM 10% | [4]; at 3.7 µM 4% | [4]; [17] 41% and -1% | [4]; at 11.0 µM 5% | [4]; at 33.0 µM 41% | [5]; at 1.2 µM -1% | [5]; at 3.7 µM -7% | [5]; [17] 25% and 4% | [5]; at 11.0 µM 1% | [5]; at 33.0 µM 38% | [6]; at 1.2 µM -2% | [6]; at 3.7 µM 3% | [6]; at 11.0 µM 0% | [6]; at 33.0 µM 36% | [7]; [17] 7% | [15]; at 1.2 µM -14% | [15]; at 3.7 µM 7% | [15]; at 11.0 µM -1% | [15]; at 33.0 µM 21% | [8]; [17] 47% and -11% | [9]; at 1.2 µM -5% | [9]; at 3.7 µM 18% | [9]; [17] 40% and 0% | [9]; at 11.0 µM 24% | [9]; at 33.0 µM 39% | [10]; at 1.2 µM -8% | [10]; at 3.7 µM -9% | [10]; at 11.0 µM -8% | [10]; at 33.0 µM 26% | [11]; at 1.2 µM -3% | [11]; at 3.7 µM -19% | [11]; at 11.0 µM -9% | [11]; at 33.0 µM 22% | [12]; at 1.2 µM 13% | [12]; at 3.7 µM 12% | [12]; at 11.0 µM 6% | [12]; at 33.0 µM 37% | [13]; [17] 41% and 15% | [14]; at 1.2 µM 7% | [14]; at 3.7 µM 1% | [14]; at 11.0 µM 3% | [14]; at 33.0 µM 32%

CN(C)CCSC1=Nc2ccc(Cl)cc2C(c2ccccc2Cl)=NC1
active: [6]; at 100.0 µM 75%
inactive: [1]; at 1.2 µM -1% | [1]; at 3.7 µM -8% | [1]; at 11.0 µM 3% | [1]; at 33.0 µM 4% | [1]; at 100.0 µM 51% | [2]; at 1.2 µM -1% | [2]; at 3.7 µM -1% | [2]; at 11.0 µM 0% | [2]; at 33.0 µM 2% | [2]; at 100.0 µM -1% | [3]; at 1.2 µM -3% | [3]; at 3.7 µM -2% | [3]; at 11.0 µM -2% | [3]; at 33.0 µM -3% | [3]; at 100.0 µM 0% | [16]; at 1.2 µM -2% | [16]; at 3.7 µM -1% | [16]; at 11.0 µM 0% | [16]; at 33.0 µM 6% | [16]; at 100.0 µM 66% | [5]; at 1.2 µM -2% | [5]; at 3.7 µM -2% | [5]; [17] 3% | [5]; at 11.0 µM 0% | [5]; at 33.0 µM 9% | [5]; [18] 12% | [5]; at 50.0 µM -4.25% and -24.8% | [5]; at 100.0 µM 33% | [6]; at 1.2 µM 0% | [6]; at 3.7 µM 4% | [6]; at 11.0 µM 17% | [6]; at 33.0 µM 45% | [7]; [17] 11% | [7]; [18] 47% | [7]; at 50.0 µM 50% and 24.2% | [15]; at 1.2 µM -1% | [15]; at 3.7 µM -1% | [15]; at 11.0 µM 4% | [15]; at 33.0 µM 15% | [15]; at 100.0 µM 24% | [8]; [17] 4% | [8]; [18] 8% | [8]; at 50.0 µM 15.7% and -4.25% | [9]; at 1.2 µM -1% | [9]; at 3.7 µM -3% | [9]; [17] 0% | [9]; at 11.0 µM -3% | [9]; at 33.0 µM 9% | [9]; [18] 52% | [9]; at 50.0 µM 61.9% and 10.9% | [9]; at 100.0 µM 50% | [11]; at 1.2 µM -1% | [11]; at 3.7 µM -4% | [11]; at 11.0 µM -1% | [11]; at 33.0 µM -27% | [11]; at 100.0 µM 64% | [13]; [17] 4% | [13]; [18] 28% | [13]; at 50.0 µM 40.2% and 7.1%
